35 molecules from paper PMC9911399, “Two distinct binding modes provide the RNA-binding protein RbFox with extraordinary sequence specificity” can be followed below.

Sequences and labels used below:
T1: RBFOX1 RRM (Homo sapiens, UniProt Q9NWB1 109-208)
T1 sequence: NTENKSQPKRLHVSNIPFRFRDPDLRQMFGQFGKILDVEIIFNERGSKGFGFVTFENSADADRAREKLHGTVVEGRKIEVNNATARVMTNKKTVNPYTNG

B1: GUAAUAU (DNA:RNA)
RNA: GGGAGACCGGAAUUCAGAUUGUCCGUAAUAUUUAAAUCCCGUCGUAGCCACCA
DNA 1: CAATCTGAATTCCGGTCTCCC
DNA 2: TGGTGGCTACGACGGGATT
B2: UGUUGCG (DNA:RNA)
RNA: GGGAGACCGGAAUUCAGAUUGUCCUGUUGCGUUAAAUCCCGUCGUAGCCACCA
DNA 1: CAATCTGAATTCCGGTCTCCC
DNA 2: TGGTGGCTACGACGGGATT
B3: CGUUGCG (DNA:RNA)
RNA: B2 RNA with U25C
DNA 1: CAATCTGAATTCCGGTCTCCC
DNA 2: TGGTGGCTACGACGGGATT
B4: UGCGUUG (DNA:RNA)
RNA: B2 RNA with U27C, U28G, G29U, C30U
DNA 1: CAATCTGAATTCCGGTCTCCC
DNA 2: TGGTGGCTACGACGGGATT
B5: AAUGGAA (DNA:RNA)
RNA: B2 RNA with U25A, G26A, U28G, C30A, G31A
DNA 1: CAATCTGAATTCCGGTCTCCC
DNA 2: TGGTGGCTACGACGGGATT
B6: UGGCUCC (DNA:RNA)
RNA: B2 RNA with U27G, U28C, G29U, G31C
DNA 1: CAATCTGAATTCCGGTCTCCC
DNA 2: TGGTGGCTACGACGGGATT
B7: GUGCUCU (DNA:RNA)
RNA: B1 RNA with A27G, A28C, A30C
DNA 1: CAATCTGAATTCCGGTCTCCC
DNA 2: TGGTGGCTACGACGGGATT
B8: GUGCUCC (DNA:RNA)
RNA: B1 RNA with A27G, A28C, A30C, U31C
DNA 1: CAATCTGAATTCCGGTCTCCC
DNA 2: TGGTGGCTACGACGGGATT
B9: UGCUCCG (DNA:RNA)
RNA: B2 RNA with U27C, G29C
DNA 1: CAATCTGAATTCCGGTCTCCC
DNA 2: TGGTGGCTACGACGGGATT
B10: CGUGCUC (DNA:RNA)
RNA: B2 RNA with U25C, U28G, G29C, C30U, G31C
DNA 1: CAATCTGAATTCCGGTCTCCC
DNA 2: TGGTGGCTACGACGGGATT
B11: UGCUCCC (DNA:RNA)
RNA: B2 RNA with U27C, G29C, G31C
DNA 1: CAATCTGAATTCCGGTCTCCC
DNA 2: TGGTGGCTACGACGGGATT
B12: UGGCCCG (DNA:RNA)
RNA: B2 RNA with U27G, U28C, G29C
DNA 1: CAATCTGAATTCCGGTCTCCC
DNA 2: TGGTGGCTACGACGGGATT
B13: UGGCUCG (DNA:RNA)
RNA: B2 RNA with U27G, U28C, G29U
DNA 1: CAATCTGAATTCCGGTCTCCC
DNA 2: TGGTGGCTACGACGGGATT
B14: GUGCUCG (DNA:RNA)
RNA: B1 RNA with A27G, A28C, A30C, U31G
DNA 1: CAATCTGAATTCCGGTCTCCC
DNA 2: TGGTGGCTACGACGGGATT
B15: CGCUACC (DNA:RNA)
RNA: B2 RNA with U25C, U27C, G29A, G31C
DNA 1: CAATCTGAATTCCGGTCTCCC
DNA 2: TGGTGGCTACGACGGGATT
B16: AGAGCCU (DNA:RNA)
RNA: B1 RNA with G25A, U26G, A28G, U29C, A30C
DNA 1: CAATCTGAATTCCGGTCTCCC
DNA 2: TGGTGGCTACGACGGGATT
B17: UAUGCGC (DNA:RNA)
RNA: B2 RNA with G26A, U28G, G29C, C30G, G31C
DNA 1: CAATCTGAATTCCGGTCTCCC
DNA 2: TGGTGGCTACGACGGGATT
B18: CUUCGUU (DNA:RNA)
RNA: B1 RNA with G25C, A27U, A28C, U29G, A30U
DNA 1: CAATCTGAATTCCGGTCTCCC
DNA 2: TGGTGGCTACGACGGGATT
B19: UCCGGCC (DNA:RNA)
RNA: B2 RNA with G26C, U27C, U28G, G31C
DNA 1: CAATCTGAATTCCGGTCTCCC
DNA 2: TGGTGGCTACGACGGGATT
B20: UUACUUG (DNA:RNA)
RNA: B1 RNA with G25U, A28C, A30U, U31G
DNA 1: CAATCTGAATTCCGGTCTCCC
DNA 2: TGGTGGCTACGACGGGATT
B21: GAGUGAG (DNA:RNA)
RNA: B2 RNA with U25G, G26A, U27G, C30A
DNA 1: CAATCTGAATTCCGGTCTCCC
DNA 2: TGGTGGCTACGACGGGATT
B22: CAGGUUU (DNA:RNA)
RNA: B1 RNA with G25C, U26A, A27G, A28G, A30U
DNA 1: CAATCTGAATTCCGGTCTCCC
DNA 2: TGGTGGCTACGACGGGATT
B23: CGCCAGG (DNA:RNA)
RNA: B2 RNA with U25C, U27C, U28C, G29A, C30G
DNA 1: CAATCTGAATTCCGGTCTCCC
DNA 2: TGGTGGCTACGACGGGATT
B24: GGAGCUU (DNA:RNA)
RNA: B1 RNA with U26G, A28G, U29C, A30U
DNA 1: CAATCTGAATTCCGGTCTCCC
DNA 2: TGGTGGCTACGACGGGATT
B25: GGAGAGC (DNA:RNA)
RNA: B1 RNA with U26G, A28G, U29A, A30G, U31C
DNA 1: CAATCTGAATTCCGGTCTCCC
DNA 2: TGGTGGCTACGACGGGATT
B26: GGGGAGC (DNA:RNA)
RNA: B1 RNA with U26G, A27G, A28G, U29A, A30G, U31C
DNA 1: CAATCTGAATTCCGGTCTCCC
DNA 2: TGGTGGCTACGACGGGATT
B27: GGAACUU (DNA:RNA)
RNA: B1 RNA with U26G, U29C, A30U
DNA 1: CAATCTGAATTCCGGTCTCCC
DNA 2: TGGTGGCTACGACGGGATT
B28: CGGAACU (DNA:RNA)
RNA: B1 RNA with G25C, U26G, A27G, U29A, A30C
DNA 1: CAATCTGAATTCCGGTCTCCC
DNA 2: TGGTGGCTACGACGGGATT
B29: CGGGAGC (DNA:RNA)
RNA: B2 RNA with U25C, U27G, U28G, G29A, C30G, G31C
DNA 1: CAATCTGAATTCCGGTCTCCC
DNA 2: TGGTGGCTACGACGGGATT
B30: CGGAGCU (DNA:RNA)
RNA: B2 RNA with U25C, U27G, U28A, G31U
DNA 1: CAATCTGAATTCCGGTCTCCC
DNA 2: TGGTGGCTACGACGGGATT
B31: GGGAACU (DNA:RNA)
RNA: B1 RNA with U26G, A27G, U29A, A30C
DNA 1: CAATCTGAATTCCGGTCTCCC
DNA 2: TGGTGGCTACGACGGGATT
B32: GGGAAGC (DNA:RNA)
RNA: B1 RNA with U26G, A27G, U29A, A30G, U31C
DNA 1: CAATCTGAATTCCGGTCTCCC
DNA 2: TGGTGGCTACGACGGGATT
B33: GGAAGCU (DNA:RNA)
RNA: B1 RNA with U26G, U29G, A30C
DNA 1: CAATCTGAATTCCGGTCTCCC
DNA 2: TGGTGGCTACGACGGGATT
B34: CGGAAGC (DNA:RNA)
RNA: B1 RNA with G25C, U26G, A27G, U29A, A30G, U31C
DNA 1: CAATCTGAATTCCGGTCTCCC
DNA 2: TGGTGGCTACGACGGGATT
B35: GGGAGCU (DNA:RNA)
RNA: B1 RNA with U26G, A27G, U29G, A30C
DNA 1: CAATCTGAATTCCGGTCTCCC
DNA 2: TGGTGGCTACGACGGGATT

Substitutions are numbered along the chain they refer to; changes in the protein carry UniProt numbers. In all, about 16,000 sequences were measured (“ka relative to ugcaugu”: median about 0.0091, highest 2% from about 0.032 on). The full list was thinned out, with the highest values kept by preference.

The experiment addresses T1, RBFOX1 RRM. As to the kind of experiment: EMSA; HiTS-Eq, 1 nM pool, 10 min; buffer printed only for the single-RNA assays: 10 mM Tris pH 7.5, 150 mM NaCl, 3.4 mM EDTA, 0.001% NP-40, 30 C. The conditions noted are these: tags: His6 N-terminal (pET28a); label: 5' 32P. The procedure, abridged: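 Purified RbFox RRM, wild type or mutant, was incubated for 10 min in 50 µL with 1 nM of a 5′-radiolabelled RNA pool carrying 7 randomized nucleotides, whose flanks were annealed to DNA oligonucleotides, over a series of increasing protein concentrations. Unbound RNA was resolved on 8% native PAGE, cut out, reverse-transcribed, barcoded by PCR and sequenced on an Illumina HiSeq 2500. Relative association constants were derived from changes in read counts for each RNA species versus the control reaction and normalised to the cognate motif.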
(Mobility shift assays separate free from complexed probe on a gel.)
For the molecule B1, the binding signal is 0.00279 KA relative to UGCAUGU.
In the case of B2, the binding signal was 0.0326 KA relative to UGCAUGU.
Consider B3, for which the binding signal is 0.0173 KA relative to UGCAUGU.
The figure for B4 is 0.0296 KA relative to UGCAUGU.
In the case of B5, the binding signal is 0.00264 KA relative to UGCAUGU.
In the case of B6, the binding signal was 0.00985 KA relative to UGCAUGU.
Under B7 stands 0.0226 KA relative to UGCAUGU.
Under B8 stands 0.0357 KA relative to UGCAUGU; under B9, 0.0132 KA relative to UGCAUGU.
Under B10 stands 0.0133 KA relative to UGCAUGU.
As to B11, the binding signal was 0.00242 KA relative to UGCAUGU.
The figure for B12 is 0.0217 KA relative to UGCAUGU.
Under B13 stands 0.0396 KA relative to UGCAUGU.
Under B14 stands 0.0432 KA relative to UGCAUGU; under B15, 0.00834 KA relative to UGCAUGU; under B16, 0.00804 KA relative to UGCAUGU.
Regarding B17, the binding signal was 0.0181 KA relative to UGCAUGU.
The figure for B18 is 0.0135 KA relative to UGCAUGU.
Take B19: the binding signal is 0.00966 KA relative to UGCAUGU.
For B20, the binding signal is 0.0182 KA relative to UGCAUGU.
Under B21 stands 0.0102 KA relative to UGCAUGU; under B22, 0.0116 KA relative to UGCAUGU.
With B23, the binding signal is 0.0105 KA relative to UGCAUGU.
The figure for B24 is 0.0232 KA relative to UGCAUGU.
Under B25 stands 0.0169 KA relative to UGCAUGU.
Under B26 stands 0.0326 KA relative to UGCAUGU; under B27, 0.0138 KA relative to UGCAUGU; under B28, 0.0254 KA relative to UGCAUGU.
Turning to B29, the binding signal was 0.0286 KA relative to UGCAUGU.
B30: the binding signal was 0.0245 KA relative to UGCAUGU.
Under B31 stands 0.0404 KA relative to UGCAUGU; under B32, 0.036 KA relative to UGCAUGU.
For B33, the binding signal is 0.0135 KA relative to UGCAUGU.
For the molecule B34, the binding signal was 0.0209 KA relative to UGCAUGU.
The figure for B35 is 0.035 KA relative to UGCAUGU.
